{"source": "PubChem BioAssay (EPA / NIEHS)", "note": "Several values for one entry are separate records, joined by “and”; a condition that tells them apart may be missing. Equal values may be shown once. Activity calls are given as the source filed them. How the source made its calls: active means hit-call score of the fitted dose curve at least 0.9, where 1 is the maximum; inactive means score below 0.9."}
{"read-out": "urokinase plasminogen activator (uPA), PLAU (gene 5328)", "test": "BSK_KF3CT_uPA: BioMAP Diversity Plus: KF3CT Assay for urokinase plasminogen activator (uPA) Biomarker Activity (AID 2283075)", "conditions": "primary human keratinocytes with fibroblasts; actives raise or lower the signal", "experimental": "BSK_KF3CT is a cell-based, multiplexed-readout assay that uses keratinocytes and foreskin fibroblasts, a human skin primary cell co-culture, with measurements taken at 24 hours after chemical dosing in a 96-well plate.BSK_KF3CTA is an assay component measured in the BSK_KF3CT assay. It measures uPA antibody related to regulation of gene expression using ELISA technology.Data from the assay component BSK_KF3CTA was analyzed into 1 assay endpoint. This assay endpoint, BSK_KF3CTA, was analyzed with bidirectional fitting relative to DMSO as the negative control and baseline of activity. Using a type of binding reporter, gain or loss-of-signal activity can be used to understand changes in the signaling as they relate to the gene PLAU. Furthermore, this assay endpoint can be referred to as a primary readout, because this assay has produced multiple assay endpoints where this one serves a signaling function. To generalize the intended target to other relatable targets, this assay endpoint is annotated to the protease intended target family, where the subfamily is serine protease.\nThe levels of cell surface (or secreted, indicated by the prefix \"s\") biomarker endpoints were measured by ELISA. Overt cytotoxicity to cells in confluent adherent cultures (all systems other than the BT system) was assessed by measuring total protein levels using sulforhodamine B (SRB) staining in parallel cultures at the time of biomarker measurements, indicated as SRB endpoints. For proliferation assays for adherent cell types, individual cell types are cultured at sub-confluence and relative cell numbers quantified by SRB staining at time points optimized for each system (48 h: 3C and CASM3C systems; 72 h: BT and HDF3CGF systems; 96 h: SAg system). SRB was performed by staining cells with 0.1% SRB after fixation with 10% TCA and reading wells at 560 nm.Viability and proliferation of PBMC (T cells) was quantified by Alamar Blue reduction for the SAg and BT systems. For PBMC viability (referred to as PBMC Cytotoxicity within the assay endpoint names), cells were plated (75,000/well in a 96-well plate) and then chemical samples added for 1 h before addition of activators, SEB and TSST-1 (20 ng/mL final concentration each). Cells were incubated for 90 h. Then, Alamar Blue (20 uL/well) (Invitrogen, Cat DAL1100) was added for 6 h, and the plates were read with a fluorescence microplate reader at 546/580 nm (excitation/emission). For PBMC proliferation, cells were plated and activated as above but incubated for only 16 h prior to addition of Alamar Blue. Plates were read after 6 h."}
{"smiles": "O=C(O)CCCc1ccc(N(CCCl)CCCl)cc1", "outcome": "inactive"}
{"smiles": "CCc1cc(C)cc(CC)c1-c1c(OC(=O)C(C)(C)C)n2n(c1=O)CCOCC2", "outcome": "inactive"}
{"smiles": "CC(=O)/C=C/c1ccccc1", "outcome": "inactive"}
{"smiles": "O=[N+]([O-])C=Cc1ccccc1", "AC50": "10.2 µM (active)"}
{"smiles": "Cc1ccc(OP(=O)(Oc2ccc(C)cc2)Oc2ccc(C)cc2)cc1", "note": "(tested in a mixture with another compound)", "outcome": "inactive"}
{"smiles": "O=P1(NCCCl)OCCCN1CCCl", "note": "(stereo not drawn)", "outcome": "inactive"}
{"smiles": "CC(C)(C)C(=O)CCl", "outcome": "inactive"}
{"smiles": "O=c1c2ccccc2c(=O)c2c1cc(Cl)c1[nH]c3c([nH]c12)c(Cl)cc1c(=O)c2ccccc2c(=O)c13", "outcome": "inactive"}
{"smiles": "CC(C)CCCCCCCOC(=O)c1ccccc1C(=O)OCCCCCCCC(C)C", "outcome": "inactive"}
{"smiles": "O=C(CCl)c1ccccc1", "AC50": "30 µM (active)"}
{"smiles": "CC(C)(C)C(O)C(Oc1ccc(-c2ccccc2)cc1)n1cncn1", "note": "(stereo not drawn)", "outcome": "inactive"}
{"smiles": "CC(C)CCCCCCCOP(=O)(Oc1ccccc1)Oc1ccccc1", "AC50": "20 µM (active)"}
{"smiles": "CC1(C)[C@H](C(=O)O[C@H](C#N)c2cccc(Oc3ccccc3)c2)[C@@H]1C=C(Br)Br", "outcome": "inactive"}
{"smiles": "CNC(=O)Oc1cc(C)c(SC)c(C)c1", "outcome": "inactive"}
{"smiles": "[Cd+2].[Cl-].[Cl-]", "AC50": "32.6 µM (active) and 35.8 µM (active)"}
{"smiles": "COC(C)(C)CCC[C@H](C)C/C=C/C(C)=C/C(=O)OC(C)C", "outcome": "inactive"}
{"smiles": "Oc1cc(Cl)ccc1Cl", "outcome": "inactive"}
{"smiles": "C=CCN(CC=C)C(=O)C(Cl)Cl", "outcome": "inactive"}
{"smiles": "Oc1ccc(C2(c3ccc(O)cc3)c3ccccc3-c3ccccc32)cc1", "AC50": "8.33 µM (active) and 9.87 µM (active)"}
{"smiles": "O=[N+]([O-])c1ccc(Cl)cc1", "outcome": "inactive"}
{"smiles": "CCCC[N+](CCCC)(CCCC)CCCC", "outcome": "inactive"}
{"smiles": "Nc1ccc(-c2ccc(N)c(N)c2)cc1N", "outcome": "inactive"}
{"smiles": "O=[N+]([O-])O", "outcome": "inactive"}
{"smiles": "COc1ccc(CO)cc1", "outcome": "inactive"}
{"smiles": "c1ccc(Nc2ccc3ccccc3c2)cc1", "AC50": "30.7 µM (active)"}
{"smiles": "N#CCCCCC#N", "outcome": "inactive"}
{"smiles": "COCC(=O)N(c1c(C)cccc1C)N1CCOC1=O", "outcome": "inactive"}
{"smiles": "CCCOC(=O)c1ccccc1C(=O)OCCC", "outcome": "inactive"}
{"smiles": "CCC(C)c1cc([N+](=O)[O-])cc([N+](=O)[O-])c1OC(=O)C=C(C)C", "note": "(stereo not drawn)", "AC50": "30.3 µM (active)"}
{"smiles": "C=CC(=O)OCC(CC)CCCC", "note": "(stereo not drawn)", "AC50": "0.016 µM (active)"}
{"smiles": "CCCCCCCCCCCC#N", "outcome": "inactive"}
{"smiles": "O=C1C(Cl)=C(Cl)C(=O)C(Cl)=C1Cl", "AC50": "28.5 µM (active)"}
{"smiles": "CC(C)COP(=O)(OCC(C)C)OCC(C)C", "outcome": "inactive"}
{"smiles": "CC(C)(c1cc(Cl)c(O)c(Cl)c1)c1cc(Cl)c(O)c(Cl)c1", "AC50": "9.27 µM (active)"}
{"smiles": "Clc1ccc(-c2ccccc2)cc1", "outcome": "inactive"}
{"smiles": "O=S(=O)(c1ccccc1)c1ccccc1", "outcome": "inactive"}
{"smiles": "O=C1C=CC(=O)C=C1", "AC50": "30.9 µM (active) and 30.6 µM (active)"}
{"smiles": "O=c1[nH]c(Cl)c(Cl)cc1Cl", "outcome": "inactive"}
